The whole screen tested about 310,000 compounds, of which about 1,000 (0.32%) were called active. A selection follows. Potency and affinity values are given separately. A number with no mark means an inactive call. No rule for the calls is given here.
Assay: PhoP regulon inhibitors, Salmonella typhi PhoP promoter GFP reporter, confirmatory (AID 1850);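 also: 0% = induced wells with vehicle and 100% = uninduced wells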
Conditions: fluorescence, 4 h, at 50 µM, active compounds read high

SMILES | inhibition [%]
CS(=O)(=O)c1ccc(Cl)c(NC(=O)COC(=O)/C=C/c2cnc3ccccc3n2)c1 | 5.47
O=C(Nc1nc(-c2ccccn2)cs1)c1ncc(Cl)c(Cl)c1Cl | -0.4
O=C(Nc1nc(-c2cccs2)cs1)c1ccc(Cl)s1 | -14
O=C(Nc1nc(-c2ccccn2)cs1)c1ccco1 | 2.93
Cc1csc(NC(=O)c2ccc(Br)s2)n1 | 11.7
COC(=O)C(Cc1ccccc1)N1CCS(=O)(=O)CC1 (stereo unspecified) | 9.2
CCCCOc1ccc(/C(O)=C2/C(=O)C(=O)N(CCN(C)C)C2c2ccc(O)c(OC)c2)cc1 (stereo unspecified) | -11.8
O=C(Nc1ccccn1)c1ccc2c(c1)S(=O)(=O)c1ccccc1C2=O | -0.07
COc1ccccc1CNc1cc(C)ccc1C | 4.32
COc1ccc(CCN(Cc2nc3ccccc3c(=O)[nH]2)C(=O)C2CC2)cc1 | -4.16
Cc1ccc(C(=O)N/C(=C\c2ccc(-c3cccc([N+](=O)[O-])c3)o2)C(=O)NCCCN(C)C)cc1 | 16.2
CN(C)CCCNC(=O)/C(=C\c1ccc(-c2ccc(Br)cc2)o1)NC(=O)c1ccccc1 | 22.2
Cc1ccc(C(=O)N/C(=C/c2ccc(-c3ccc([N+](=O)[O-])cc3)o2)C(=O)NCCCN(C)C)cc1 | -1.29
CN(C)CCNC(=O)/C(=C/c1ccc(-c2cccc(Cl)c2)o1)NC(=O)c1ccccc1 | 20.4
CN(C)CCCNC(=O)/C(=C/c1ccc(-c2ccc([N+](=O)[O-])cc2)o1)NC(=O)c1ccccc1 | 8.87
Cc1ccc(C(=O)N/C(=C\c2ccc(-c3ccccc3[N+](=O)[O-])o2)C(=O)NCCCN(C)C)cc1 | -1.46
Cn1c(=O)oc2cc(S(=O)(=O)NCc3ccccn3)ccc21 | 0.2
Cc1cc(C)cc(NC(=S)/N=C(\N)Nc2nc(C)c3ccccc3n2)c1 | -5.71
Cc1ccc(COC(=O)c2ccc3ccccc3n2)cc1 | -0.98
COc1ccc(CC(=O)c2ccc(O)cc2O)cc1 | -0.72
O=C(Cc1ccc(F)cc1)c1ccc(O)cc1O | -11.9
C=CCOCCN1C(=O)C2C(c3ccccc3)C=CC(c3ccccc3)C2C1=O (stereo unspecified) | 5.25

SMILES | inhibition [%]
CCc1nnc(NC(=O)[C@@H]2CCCN2S(=O)(=O)c2ccc3c(c2)OCCO3)s1 | -7.63
CN1CCN(CCCN2c3ccccc3Sc3ccc(S(=O)(=O)N(C)C)cc32)CC1 | 0.8
CN1CCCCC1CCN1c2ccccc2Sc2ccc(S(C)=O)cc21 (stereo unspecified) | 0.68
CN1CCN(CCC(=O)N2c3ccccc3Sc3ccc(Cl)cc32)CC1 | -0.99
CN1CCCC(CN2c3ccccc3Sc3ccccc32)C1 (stereo unspecified) | -0.92
OCCN1CCN(CCCN2c3ccccc3Sc3ccc(Cl)cc32)CC1 | 4.15
CN1CCN(CCCN2c3ccccc3Sc3ccc(C(F)(F)F)cc32)CC1 | 5.34
O=C(Nc1cccc(-n2cccn2)c1)C1CCCN(Cc2cccc(F)c2F)C1 (stereo unspecified) | -4.31
N/C(=N\OC(=O)c1ccc(Br)cc1)c1ccncc1 | 5.21
COc1ccc(OC)c(S(=O)(=O)N2CCC(C(=O)NCc3ccc4c(c3)OCO4)CC2)c1 | -8.79
Cc1ccc2cc(CCNC(=O)c3cccs3)c(=O)[nH]c2c1C | 3.08
CCOc1ccc(S(=O)(=O)N2CCN(C(=O)c3ccc(-n4cncn4)c([N+](=O)[O-])c3)CC2)cc1 | -1.56
COc1ccc(N2CCN(C(c3cccs3)C(C)NS(C)(=O)=O)CC2)cc1 (stereo unspecified) | -6.29
Cc1nc(N)nc(Cl)c1Cc1ccc(Cl)cc1 | -7.07
COc1ccc(Cc2c(C)nc(N)nc2Cl)cc1 | -7.38
CCCCN(C)CCNC(=O)c1cc2cc3ccc(OC)cc3nc2o1 | 7.2
CCN(CC(=O)Nc1ccccc1C(F)(F)F)C(=O)CN1C(=O)NC2(CCCCC2)C1=O | -5.21
Nc1nc(SCC(=O)Nc2ccccc2Sc2ccccc2)n[nH]1 | -1.42
COc1ccccc1NC(=O)CCn1cccc1 | -6.32
C/C(=N\Nc1ccc2nncn2n1)c1ccco1 | 2.03
C/C(=N\Nc1ccc2nncn2n1)c1cccs1 | 4.31
O=C(Nc1csc(Cc2c(Cl)cccc2Cl)n1)NN1CCOCC1 | -0.65

SMILES | inhibition [%]
CN1CCN(CCCNC(=O)Nc2ccc([N+](=O)[O-])cc2)CC1 | 1.78
O=C(NCCCN1CCCC1)Nc1ccc(F)cc1 | 2.17
COCC(=O)NNC(=O)Cc1ccc(Cl)cc1 | -2.72
CC(C)COc1ccc(Cc2cnc(N)nc2N)cc1 | 15.8
CC(C)Oc1ccc(Cc2cnc(=S)[nH]c2N)cc1 | 7.33
CCSc1ccccc1C(=O)N=C1NC(=O)CC2C(=O)NCCN12 (stereo unspecified) | 1.96
O=C(COc1ccc(C(=S)N2CCOCC2)cc1)Nc1ccccc1C(F)(F)F | -0.77
O=C(NCCCNC(=O)c1ccc(-c2cc(Cl)ccc2Cl)o1)c1cnccn1 | 9.68
COc1cccc(C(=O)NC2=NCCS2)c1OC | 2.77
O=C(O)c1ccc(Nc2c3ccccc3nc3ccccc23)cc1 | 4.42
CCOC(=O)Nc1c2ccccc2nc2ccccc12 | -6.02
CC(=O)C1=C(C)NC(=O)NC1c1ccccc1OCC(=O)NCCc1ccccc1 (stereo unspecified) | 2.94
Cc1nc2ccc(Br)cn2c1C(=O)N/N=C\c1ccccc1[N+](=O)[O-] | -1.1
O=C(COc1ccc(Cl)cc1Cl)N1CCCCCC1 | 3.1
C(=N\c1nccs1)/c1cccnc1 | 10.7
O=C(Nc1ccc(Cl)cc1)Nc1nccs1 | -2.29
Cc1csc(N/N=C\c2cccnc2)n1 | -7.97
Clc1cccc(Cl)c1/C=N\Nc1nccs1 | -7.79
CC(=O)Nc1sc(N/N=C\c2cccc(Cl)c2)nc1-c1cccs1 | -2.74
O=C(Nc1ccc(Cl)c(Cl)c1)Nc1nccs1 | 0.93
Fc1cccc(/C=N/Nc2ccccn2)c1 | -0.26
FC(F)(F)c1ccc(N/N=C/c2cccnc2)nc1 | -6.21

Source: PubChem BioAssay AID1850 (Southern Research Specialized Biocontainment Screening …, 2009)
